According to PubChem BioAssay (NCI):
Compounds without any hit were thinned out: in the full panel of roughly 83,000, 20% have a hit.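 A percent growth of 40 corresponds to 60% growth inhibition; 0 means no net growth; -100 means all cells died. Active threshold: below 10.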 Activity calls are given as the source filed them.

What follows are compounds tested on COLO 205 colon (assay: NCI-60 one-dose screen, 48 h (100 = growth as untreated, 0 = no growth, -100 = all killed)). Conditions: 10 µM unless noted.
CC(C)CCC[C@@H](C)[C@H]1CC[C@H]2[C@@H](Nc3ccc(O)cc3)CCC[C@]12C was tested, and the growth was 95.5% (inactive). O=C(Nc1ccccc1)Nc1cccc(Oc2nnc(Cl)c3ccccc23)c1 was tested, and the growth was 35.2% (inactive). In the case of CCCCNC(=O)Oc1ccc2c(=O)c3sc4c(=O)c5ccccc5c(=O)c4c3c(=O)c2c1, the growth is reported as -84.9% (active). For COc1nc(N(C)O)nc(N(C)O)n1, the growth was 19.6% (inactive). N=c1sc(Cc2ccc(Cl)cc2)cn1CC(=O)c1ccc(F)cc1 was tested, and the growth was 145% (inactive). With Cc1ccc(-c2cc(-c3ccccc3C)[nH]c(=O)c2C#N)s1 the growth was 117% (inactive). O=C1/C(=C\c2c[nH]c3ccccc23)c2ccccc2N1c1c(Cl)cccc1Cl was tested, and the growth was -100% (active). For COc1ccc(C2C(c3nn[nH]n3)=C(N)Oc3c2ccc2ccccc32)cc1 (stereo not drawn), the growth was 92.5% (inactive). For CCCCCCCOc1c(OC)cc(C2CC(=O)Nc3c2c(C)nn3-c2nc3ccccc3[nH]2)cc1OC (stereo not drawn), the growth was 3.24% (active). In the case of Cc1c(C(=O)OC(=NC2CCCCC2)NC2CCCCC2)sc2c1c(=O)nc1c(C#N)n[nH]n12, the growth is reported as 120% (inactive). In the case of C[n+]1cccc(CC(=O)NO)c1, the growth is reported as 97.7% (inactive). With c1c[nH]c(CNC2CCCCC2)c1 the growth was 115% (inactive). For N#C/C(=C\c1ccc(Br)cc1)n1nnc2cc(F)c(F)cc21, the growth was 25.7% (inactive). CC1(C)CC[C@]2(C(=O)N3CCOCC3)CC[C@]3(C)C(=CC[C@@H]4[C@@]5(C)CC[C@H](OC(=O)c6cccnc6)C(C)(C)[C@@H]5CC[C@]43C)[C@@H]2C1 was tested, and the growth was 58.4% (inactive). For O=C(c1ccccc1)c1c(/C=C/c2ccccc2)nc2ccccc2c1/C=C/c1ccc(Br)cc1, the growth was 114% (inactive). O=C(COc1ccc(/C=C2\Oc3ccccc3C2=O)cc1)Nc1nc2c(s1)CCCC2 was tested, and the growth was 102% (inactive). With Cc1ccc(Cl)c(NS(=O)(=O)c2ccc(-c3cnc(C4CC4)o3)cc2)c1 the growth was -0.408% (active). For Cc1ccc2nc(C)c(-c3nnc(SCc4ccc(C#N)cc4)o3)n2c1, the growth was 116% (inactive). With CC1=C(SCCC(=O)OC(C[Se]C2=C(C)C(=O)c3ccccc3C2=O)C(=O)NCCCCCC(=O)OCc2ccccc2)C(=O)c2ccccc2C1=O (stereo not drawn) the growth was 40% (inactive). NNC(=O)c1nc(N)n(-c2ccc(S(N)(=O)=O)cc2)n1 was tested, and the growth was 103% (inactive). For Cn1c(=O)c2[nH]c(NN)nc2n(C)c1=O, the growth was 109% (inactive). O=C(/C=C/c1cccc(O)c1)c1cccc(-n2cc(-c3ccc4ccccc4c3)[nH]c2=O)c1 was tested, and the growth was -8.8% (active). With O=C(/C=C/c1ccco1)c1ccc(Nc2nc(Nc3ccc(F)cc3)nc(Nc3ccc(Cl)cc3)n2)cc1 the growth was 35.9% (inactive). O=C1OC(c2nc3ccccc3s2)=C/C1=C\c1ccc(O)cc1 was tested, and the growth was 102% (inactive). For COc1ccc(-c2c(N)n[nH]c2-c2ccc(Cl)cc2O)cc1OC, the growth was 113% (inactive). O=C(Nc1cccc(Cl)c1)c1cc(N=Nc2ccc([N+](=O)[O-])cc2Cl)ccc1O was tested, and the growth was 82.2% (inactive). In the case of CCN(CC)CCN1C(=O)c2c(c(C)c3c(oc4cc(O)ccc43)c2C)C1=O, the growth is reported as 12.8% (inactive). In the case of CNC(=O)c1cc(Oc2ccc3nc(Nc4ccc(Cl)c(C(F)(F)F)c4)ccc3c2)ccn1, the growth is reported as 52.6% (inactive). For CCCc1cc2c(=O)c(C(=O)OC)c[nH]c2cc1N(CC)CC, the growth was 119% (inactive). For COc1cc(/C=N/NC(=O)Cn2c(C(C)C)nc3ccccc32)ccc1O, the growth was 109% (inactive). For COc1ccc(C(=O)COc2ccc(/C=C3\Oc4ccccc4C3=O)cc2)cc1, the growth was 99.2% (inactive). In the case of CCN(CCNc1ccc(C)c2sc3ccccc3c(=O)c12)CC(C)(C)O, the growth is reported as 67.8% (inactive). O=C(CSc1nnc(-c2ccc(NC(=O)c3cccnc3)cc2)o1)N[C@@H](Cc1ccc(O)cc1)C(=O)O was tested, and the growth was 101% (inactive). With CN(C)c1ccc(/C=C/C(=O)c2cccc(Nc3nc(Nc4ccccc4)nc(Nc4ccccc4)n3)c2)cc1 the growth was 81.5% (inactive). In the case of N#C/C(=C\c1ccc(-c2ccccc2F)o1)c1nc(-c2ccco2)cs1, the growth is reported as 99.6% (inactive). For Cc1ccc(C(=O)CSc2nc(-c3ccc(Br)cc3)c(C#N)c(=O)[nH]2)cc1, the growth was 102% (inactive). COc1ccc(-c2nc3sccn3c2-c2cc(-c3cc(OC)c(OC)c(OC)c3)on2)cc1 was tested, and the growth was 94.2% (inactive). In the case of c1ccc(-c2nc([P+](c3ccccc3)(c3ccccc3)c3ccccc3)c(N3CCOCC3)o2)cc1, the growth is reported as -64.5% (active).
